Test results published in PubChem BioAssay (NCI).
Compounds without any hit were thinned out: in the full panel of roughly 79,000, 15% have a hit. A number with no mark means an inactive call. Active and inactive are the calls of the source. Rule as the data show it: active = growth inhibition above about 70%; inactive = the rest.

Assays:
[1] = NCI Yeast Anticancer Drug Screen. Data for the rad50 strain (AID 155);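 also: 0% = growth of vehicle-only cultures of the same strain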; conditions: S. cerevisiae rad50 strain growth inhibition, hits give high values
In short: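 Growth of the mutant yeast was measured after compound exposure and referenced to vehicle-treated cultures.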

[2] = NCI Yeast Anticancer Drug Screen. Data for the mec2-1 strain (AID 157); conditions: S. cerevisiae mec2-1 strain, hits give high values
In short: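 Strain: mec2-1 (DNA repair/cell cycle alteration). Compound exposure, then growth measured; inhibition expressed relative to vehicle.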

[3] = NCI Yeast Anticancer Drug Screen. Data for the sgs1 mgt1 strain (AID 161);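 also: 0% = growth of cultures given vehicle only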; conditions: S. cerevisiae sgs1 mgt1 strain, hits give high values
In short: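 Genetically altered yeast, compound exposure, growth inhibition relative to vehicle.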

[4] = NCI Yeast Anticancer Drug Screen. Data for the cln2 rad14 strain (AID 165);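 also: 0% = growth equal to vehicle treated cultures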; conditions: S. cerevisiae cln2 rad14 strain, hits give high values
In short: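 Compounds are applied to the cln2 rad14 yeast strain, and growth is then compared with that of vehicle-treated cultures to give inhibition.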

[5] = NCI Yeast Anticancer Drug Screen. Data for the bub3 strain (AID 167); conditions: S. cerevisiae bub3 mutant strain, hits give high values
In short: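 Whole-cell yeast assay. The mutant strain was incubated with compounds, and growth inhibition was determined by comparison with vehicle-treated cells.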

[6] = NCI Yeast Anticancer Drug Screen. Data for the mlh1 rad18 strain (AID 175); conditions: S. cerevisiae mlh1 rad18 strain growth inhibition, hits give high values
In short: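 Read-out is yeast growth inhibition, calculated against vehicle-only controls. The compound was applied to a strain engineered with DNA damage repair alterations.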

[7] = at 5.0 µM (retest, dose inferred, filed as 0.5)
[8] = at 50.0 µM (retest, dose inferred, filed as 5.0)

SMILES | growth inhibition [1, 7] [%] | growth inhibition [1, 8] | growth inhibition ([1]; at 50.0 µM) | growth inhibition [2, 7] [%] | growth inhibition [2, 8] | growth inhibition ([2]; at 50.0 µM) | growth inhibition [3, 7] [%] | growth inhibition [3, 8] | growth inhibition ([3]; at 50.0 µM) | growth inhibition [4, 7] [%] | growth inhibition [4, 8] | growth inhibition ([4]; at 50.0 µM) | growth inhibition [5, 7] [%] | growth inhibition [5, 8] | growth inhibition ([5]; at 50.0 µM) | growth inhibition [6, 7] | growth inhibition [6, 8] | growth inhibition ([6]; at 50.0 µM)
COC(=O)/C=N/O | -17 | 7% | -19.4% | -9 | -6% | -6.9% | -5 | -4% | 8.85% | 7 | -1% | 0.85% | -19 | -1% | -14.9% | -2% | -6% | 36.3%
Oc1ccc(C2SC(c3ccc(O)cc3)SC(c3ccc(O)cc3)S2)cc1 (stereo not drawn) | 14 | 98% (active) | 97.6% (active) | -1 | 96% (active) | 99.3% (active) | -23 | 99% (active) | 99% (active) | 23 | 98% (active) | 98.4% (active) | 30 | 99% (active) | 98.1% (active) | 35% | 99% (active) | 98.8% (active)
O=C(c1ccccc1)C1N=NCC1c1ccc([N+](=O)[O-])cc1 (stereo not drawn) | 2 | -21% | -3.65% | 11 | 9% | 10.1% | 1 | 47% | 18.2% | 5 | -4% | -4.4% | -5 | 5% | 84.2% (active) | 0% | -4% | 40.6%
CC(=O)CC1(O)C(=O)Nc2ccc(Br)cc21 (stereo not drawn) | 1 | -2% | 39% | 0 | -3% | 6.3% | -2 | 1% | 10.8% | -3 | 8% | 60.1% | 6 | 2% | 0.8% | -5% | -8% | 5.25%
Clc1ccc([I+]c2cccs2)cc1 | 37 | 97% (active) | 98% (active) | 51 | 99% (active) | 98.7% (active) | 45 | 98% (active) | 8.95% | 33 | 97% (active) | 97.7% (active) | 66 | 97% (active) | 98% (active) | 72% (active) | 98% (active) | 99% (active)
C=CCCCCO/N=C/c1c2c(O)c3c(O)c(C)c4c(c3c1O)C(=O)C(C)(O/C=C/C(OC)C(C)C(OC(C)=O)C(C)C(O)C(C)C(O)C(C)/C=C/C=C(\C)C(=O)N2)O4 (stereo not drawn) | 44 | 89% (active) | 86.4% (active) | 44 | 91% (active) | 91.8% (active) | 33 | 87% (active) | 66.8% | 67 | 91% (active) | 88.3% (active) | 49 | 93% (active) | 79.9% (active) | 34% | 89% (active) | 85.3% (active)
